# From the supplement of paper PMC8371130
# Counter-ions that a name gives are not always drawn.
# Test system: HL-1
# Assay: relative cell viability (CellTiter-Glo) vs DMSO control (% of DMSO control); higher = more viable cells
# Summary of the method: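 HL-1 mouse atrial cardiomyocytes were seeded into 384-well plates at 1000 cells per well along with compounds at 40, 200, 1000 or 5000 nM in 0.01% DMSO. After one day, the cells were moved to a hypoxic workstation (1% O2) for 48 h and then reoxygenated for 24 h in a normal incubator, while others remained in normoxia for the same period. Cell viability was measured by CellTiter-Glo luminescence and normalised to vehicle-treated control cells.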
# [1] = oxygen condition: hypoxia 48 h (1% O2) + reoxygenation 24 h, 40 nM
# [2] = oxygen condition: hypoxia 48 h (1% O2) + reoxygenation 24 h, 200 nM
# [3] = oxygen condition: hypoxia 48 h (1% O2) + reoxygenation 24 h, 1000 nM
# [4] = oxygen condition: hypoxia 48 h (1% O2) + reoxygenation 24 h, 5000 nM
# [5] = oxygen condition: normoxia 72 h, 40 nM
# [6] = oxygen condition: normoxia 72 h, 200 nM
# [7] = oxygen condition: normoxia 72 h, 1000 nM
# [8] = oxygen condition: normoxia 72 h, 5000 nM
Structure (SMILES),relative cell viability [1],relative cell viability [2],relative cell viability [3],relative cell viability [4],relative cell viability [5],relative cell viability [6],relative cell viability [7],relative cell viability [8]
Cn1c(CCCC(=O)O)nc2cc(N(CCCl)CCCl)ccc21 [Bendamustine HCL],111,111,108,110,114,114,110,111
CC[N+]1(C)CCCC(OC(=O)C(O)(c2ccccc2)c2ccccc2)C1 (stereo not given) [Pipenzolate Bromide],101,98.3,102,105,100,111,101,116
C=CC[C@]1(O)CC[C@H]2[C@@H]3CCC4=CC(=O)CCC4=C3C=C[C@@]21C [Altrenogest],105,110,106,108,104,107,102,105
N.N.[Cl][Pt][Cl] [Cisplatin],91.6,77.8,80.1,111,82.7,80.6,89.5,110
CC(=O)O[C@@]12CO[C@@H]1C[C@H](O)[C@@]1(C)C(=O)[C@H](O)C3=C(C)[C@@H](O)C[C@@](O)([C@@H](OC(=O)c4ccccc4)[C@H]21)C3(C)C,86.6,102,105,113,105,105,103,124
CCOC(=O)c1cncn1[C@H](C)c1ccccc1 [Etomidate],101,107,118,115,104,109,104,109
C/C=C(\C)C(=O)N[C@@H](c1ccccc1)[C@@H](O)C(=O)O[C@H]1C[C@@]2(O)[C@@H](OC(=O)c3ccccc3)[C@@H]3[C@]4(OC(C)=O)CO[C@@H]4C[C@H](O)[C@@]3(C)C(=O)[C@H](OC(C)=O)C(=C1C)C2(C)C [Cephalomannine],24.9,28,23.6,28,21.5,21.7,20.2,25.3
Cc1cccc(C)c1NC1=NCCCS1 [Xylazine HCl],99.5,101,103,107,106,98.1,102,105
O=C(O[C@H]1C[C@H]2CC[C@@H](C1)[N+]21CCCC1)C(O)(c1ccccc1)c1ccccc1 [Trospium chloride],95,98.6,90.1,105,103,95.1,95.8,101
CN1[C@@H]2CC[C@H]1C[C@@H](OC(=O)[C@H](CO)c1ccccc1)C2 [Hyoscyamine],104,103,109,106,109,101,114,116
CNC(=O)Oc1ccc2c(c1)[C@]1(C)CCN(C)[C@@H]1N2C [Physostigmine Salicylate],89.5,84.3,69.5,41.9,84.3,84.1,64.7,48.8
COc1ccc(C(CN(C)C)C2(O)CCCCC2)cc1 (stereo not given) [Venlafaxine],97.2,96.1,101,102,102,96.1,99.5,108
Cc1cccc([C@H](C)c2c[nH]cn2)c1C [Dexmedetomidine HCl],111,107,102,89.4,106,96.7,98.5,99.5
C[C@]12CCC(=O)C=C1C=C[C@@H]1[C@@H]2CC[C@@]2(C)[C@H]1CC[C@@]2(O)CCC(=O)O [Potassium Canrenoate],100,96.7,97.6,103,101,98.6,94.2,108
O=C1CC[C@@]2(O)[C@H]3Cc4ccc(O)c5c4[C@@]2(CCN3CC2CC2)[C@H]1O5 [Naltrexone HCl],102,106,99.6,108,107,106,113,110
CC(C)NCC(O)c1ccccc1Cl (stereo not given) [Clorprenaline HCL],104,102,106,117,105,102,103,108
COC(=O)C1=CCCN(C)C1 [Arecoline],105,108,106,111,109,112,109,111
CCCN1C[C@H](CSC)C[C@@H]2c3cccc4[nH]cc(c34)C[C@H]21 [Pergolide mesylate],103,100,106,109,105,102,110,120
CC(O)(CS(=O)(=O)c1ccc(F)cc1)C(=O)Nc1ccc(C#N)c(C(F)(F)F)c1 (stereo not given) [Bicalutamide],106,107,107,104,106,111,110,107
CCN(C)C(=O)Oc1cccc([C@H](C)N(C)C)c1 [Rivastigmine tartrate],105,102,110,109,99.9,106,108,105
C[N+]1(C)[C@@H]2C[C@@H](OC(=O)[C@H](CO)c3ccccc3)C[C@H]1[C@@H]1O[C@@H]12 [Methscopolamine],99.5,101,100,106,97.5,101,101,101
CCC1(c2cccc(O)c2)CCCCN(C)C1 (stereo not given) [Meptazinol HCl],97.8,103,103,109,97.7,98.3,102,108
CN1C(=O)COc2c(C(=O)NC3CN4CCC3CC4)cc(Cl)cc21 (stereo not given) [Azasetron HCl],98.7,97.9,105,106,94.8,98.3,110,107
NCCc1c[nH]c2ccc(O)cc12 [Serotonin HCl],102,96.6,99.8,107,101,101,100,113
CNCC(=O)c1ccc(O)c(O)c1 [Adrenalone HCl],97.4,101,106,108,99.1,105,99.6,107
CC[C@@H](C(N)=O)N1CCCC1=O [Levetiracetam],113,109,118,113,109,113,116,117
O=P1(NCCCl)OCCCN1CCCl (stereo not given) [Ifosfamide],110,117,124,109,103,101,117,112
O=c1[nH]c2ccccc2n1CCCN1CCC(n2c(=O)[nH]c3cc(Cl)ccc32)CC1 [Domperidone],104,105,102,109,100,98.5,101,113

Structure (SMILES),relative cell viability [1],relative cell viability [2],relative cell viability [3],relative cell viability [4],relative cell viability [5],relative cell viability [6],relative cell viability [7],relative cell viability [8]
Cc1cccc(Cc2c[nH]cn2)c1C [Detomidine HCl],100,94.5,101,103,92.9,88.2,98.6,113
OC(c1ccccc1)(c1ccccc1)C1CCNCC1 [Azacyclonol],104,104,106,108,108,101,104,115
CN1[C@@H]2CC(O)C[C@H]1[C@@H]1O[C@@H]12 (stereo not given in full) [Scopine],98.4,101,100,105,94.7,99.2,96.5,105
CN(C)C(=O)Oc1cccc([N+](C)(C)C)c1 [Neostigmine bromide],106,100,97.4,113,101,105,103,109
C#C[C@]1(O)C=C[C@H]2[C@@H]3CCC4=CC(=O)CC[C@@H]4[C@H]3CC[C@@]21CC [Gestodene],102,100,109,107,111,103,105,106
CC(C)N(CCNC(=O)CN1CCCC1=O)C(C)C [Pramiracetam],104,103,106,112,98.6,104,107,111
CN1c2ccccc2C(NCCCCCCC(=O)O)c2ccc(Cl)cc2S1(=O)=O (stereo not given) [Tianeptine sodium],106,105,108,106,98.8,103,104,110
O=P1(N(CCCl)CCCl)NCCCO1 (stereo not given) [Cyclophosphamide monohydrate],100,94.2,97.1,108,104,97,106,111
CNC1CC(N)C(O)C(OC2OC(CO)C(O)C3OC4(OC(C(N)CO)C(O)C(O)C4O)OC23)C1O (stereo not given) [Hygromycin B],108,102,107,110,104,106,110,106
Cc1cccc(C)c1NC(=O)CN1CCCC1=O [Nefiracetam],101,99.1,102,104,101,97.1,105,101
CCC1(c2ccc(N)cc2)CCC(=O)NC1=O (stereo not given) [Aminoglutethimide],104,99.3,89.1,72.3,99.4,93.8,92.1,66.7
C=CCN1CC[C@]23c4c5ccc(O)c4O[C@H]2C(=O)CC[C@@]3(O)[C@H]1C5 [Naloxone HCl],109,103,104,117,104,104,109,113
CC(=O)O[C@H]1C[C@@H]2CC[C@@H]3[C@H](CC[C@@]4(C)[C@H]3C[C@H]([N+]3(C)CCCCC3)[C@@H]4OC(C)=O)[C@@]2(C)C[C@@H]1[N+]1(C)CCCCC1 [Pancuronium],103,101,102,109,101,105,108,101
COc1ccc(OC)c(C(O)C(C)N)c1 (stereo not given) [Methoxamine HCl],107,102,101,102,102,105,80.9,123
C=C1C[C@@H]2[C@H](CC[C@]3(C)C(=O)CC[C@@H]23)[C@@]2(C)C=CC(=O)C=C12 [Exemestane],108,98.9,107,105,107,106,124,112
CCC(COC(=O)c1cc(OC)c(OC)c(OC)c1)(c1ccccc1)N(C)C (stereo not given) [Trimebutine],104,95.7,100,103,98.5,98.1,101,104
O=C(O[C@H]1C[N+]2(CCCOc3ccccc3)CCC1CC2)C(O)(c1cccs1)c1cccs1 [Aclidinium Bromide],104,108,108,110,103,115,106,121
C[C@@H]1O[C@@H](O[C@H]2C[C@@H](O)[C@]3(CO)[C@H]4[C@H](O)C[C@]5(C)[C@@H](C6=CC(=O)OC6)CC[C@]5(O)[C@@H]4CC[C@]3(O)C2)[C@H](O)[C@H](O)[C@H]1O [Ouabain],101,103,95.3,115,105,105,98.8,124
Cc1cccc([C@H](C)c2c[nH]cn2)c1C [Dexmedetomidine],112,105,106,107,107,104,118,116
C[N+](C)(C)CCCCCCCCCC[N+](C)(C)C [Decamethonium bromide],106,103,107,112,107,103,106,117
C[C@]12C/C(=C/O)C(=O)C[C@@H]1CC[C@@H]1[C@@H]2CC[C@@]2(C)[C@H]1CC[C@]2(C)O [Oxymetholone],104,104,104,114,104,102,105,115
CN(C)C(=O)Oc1ccc[n+](C)c1 [Pyridostigmine Bromide],98.7,104,103,103,92.1,104,95.5,100
O=C(O)c1nn(Cc2ccc(Cl)cc2Cl)c2ccccc12 [Lonidamine],104,105,109,111,111,102,122,112
COc1ccc(C(=O)N2CCCC2=O)cc1 [Aniracetam],106,111,110,113,101,104,111,116
C[C@]12CC[C@H]3[C@@H](CC[C@@]45O[C@@H]4C(O)=C(C#N)C[C@]35C)[C@@H]1CC[C@@H]2O [Trilostane],101,104,108,107,113,116,102,108
C[C@]12CC[C@H](O)CC1=CC[C@@H]1[C@@H]2CC[C@]2(C)C(=O)CC[C@@H]12 [Dehydroepiandrosterone],102,94,96.2,111,95.4,95.8,93.8,111
CC[C@@]1(O)C(=O)OCc2c1cc1n(c2=O)Cc2cc3ccccc3nc2-1 [Camptothecin],104,103,93.9,37.7,104,105,89.7,35.6
